# The campaign covered roughly 310,000 compounds. About 3,600 (1.2%) were called active. This is one part of a sample in which actives are shown more often than they occur.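 How the source made its calls: active means ratio plate-corrected score three or more library SD toward inhibition, starting fluorescence score within five deviations; inactive means the rest.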
# Target: Anoctamin-1 (Mus musculus) (UniProt Q8BHY3)
# Experiment: blockers of mouse ANO1 Ca-activated Cl channel – cell-based, HTS, primary screen (AID 588511);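 on normalized B-score (activity score, 25-100; higher = stronger inhibition): score derived from kinetic fluorescence span divided by baseline fluorescence per well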
# Conditions: HEK293 TMEM16A/YFP iodide influx fluorescence, ionomycin; at 10 µM
# Anoctamin-1 (Mus musculus), sequence (Q8BHY3 whole entry, looked up): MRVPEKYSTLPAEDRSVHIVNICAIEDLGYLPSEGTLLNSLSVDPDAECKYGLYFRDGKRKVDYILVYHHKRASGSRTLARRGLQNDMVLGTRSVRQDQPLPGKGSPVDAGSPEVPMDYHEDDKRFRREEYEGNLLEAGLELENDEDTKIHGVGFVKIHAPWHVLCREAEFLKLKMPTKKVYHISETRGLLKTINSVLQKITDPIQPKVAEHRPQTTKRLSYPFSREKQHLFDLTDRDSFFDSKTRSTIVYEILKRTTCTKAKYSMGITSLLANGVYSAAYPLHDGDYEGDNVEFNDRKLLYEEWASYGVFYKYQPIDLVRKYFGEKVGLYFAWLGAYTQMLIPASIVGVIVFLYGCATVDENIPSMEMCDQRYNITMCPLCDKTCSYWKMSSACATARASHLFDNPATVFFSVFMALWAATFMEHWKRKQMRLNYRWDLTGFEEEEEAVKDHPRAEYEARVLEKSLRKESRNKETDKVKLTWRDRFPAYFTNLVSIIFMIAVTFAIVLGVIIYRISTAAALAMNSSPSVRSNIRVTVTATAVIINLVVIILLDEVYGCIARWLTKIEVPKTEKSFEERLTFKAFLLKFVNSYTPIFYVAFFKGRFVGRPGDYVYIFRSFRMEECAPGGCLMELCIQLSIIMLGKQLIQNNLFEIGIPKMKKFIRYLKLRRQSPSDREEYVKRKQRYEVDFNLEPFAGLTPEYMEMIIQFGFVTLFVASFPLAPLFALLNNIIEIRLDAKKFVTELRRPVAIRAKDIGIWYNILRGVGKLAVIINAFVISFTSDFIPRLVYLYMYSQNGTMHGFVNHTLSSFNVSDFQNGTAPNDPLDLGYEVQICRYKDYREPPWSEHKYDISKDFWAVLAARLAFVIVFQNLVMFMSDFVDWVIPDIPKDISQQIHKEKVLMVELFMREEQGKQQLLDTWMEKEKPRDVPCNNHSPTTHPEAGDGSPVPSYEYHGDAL
row,SMILES,"normalized B-score (activity score, 25-100; higher = stronger inhibition)"
1,CCc1cccc(NC(=O)COC(=O)C2CCN(c3ccc(C(F)(F)F)cn3)CC2)c1,inactive
2,Cc1ccc(S(=O)(=O)c2ccc(Oc3ccccc3)cc2)cc1,100 (active)
3,COc1ccc2[nH]cc(/C=C(/C#N)S(=O)(=O)c3ccccc3)c2c1,100 (active)
4,CCc1ccc(-c2nc(SCC(=O)NC3CCCC3)n[nH]2)cc1,25 (active)
5,Cc1c(NS(=O)(=O)c2ccc(NC3CCCC3)c([N+](=O)[O-])c2)c(=O)n(-c2ccccc2)n1C,inactive
6,Cc1ccc(CN(N=Nc2nonc2N)c2nonc2N)c(C)c1,25 (active)
7,CC1(C)C=C2[C@H]3CC[C@@H]4[C@@]5(C)CCC(=O)C(C)(C)[C@@H]5CC[C@@]4(C)[C@]3(C)CC[C@@]2(C(=O)O)CC1,100 (active)
8,CCC1SC2=NCCN2C1(O)c1ccc(Cl)cc1 (stereo unspecified),inactive
9,CCCN1CC=C2C(C#N)=C(N)C(C#N)(C#N)C(c3cc(OC)ccc3OC)C2C1 (stereo unspecified),inactive
10,COc1cc(NC(=O)c2ccccc2NS(=O)(=O)c2ccc(Cl)s2)cc(OC)c1,100 (active)
11,Cc1ccnc(NC(=O)C2CCN(S(=O)(=O)c3c(C)c(C)cc(C)c3C)CC2)c1,inactive
12,CN1C(CC(=O)Nc2ccc(Br)cc2)c2ccccc2CC1(C)C (stereo unspecified),inactive
13,O=C(Nc1cc(-c2ccccc2)nn1-c1ccccc1F)c1ccc([N+](=O)[O-])cc1,inactive
14,O=S(=O)(ON(c1ccccc1)S(=O)(=O)c1ccccc1)c1ccccc1,inactive
15,CC(C)COc1ccc(C(=O)OCC(=O)NCCC2=CCCCC2)cc1,inactive
16,Cn1c(SCC(=O)N2CCCCC2)nc2c(c1=O)SCC2,inactive
17,CCOC(=O)N1CCC(=NNC(N)=O)CC1,inactive
18,Cc1ccc(S(=O)(=O)NC2CCCCCC2)cc1C(N)=O,inactive
19,O=C(Nc1ncc([N+](=O)[O-])s1)C1COc2ccccc2O1 (stereo unspecified),25 (active)
20,CCc1ccc(NC(=O)C(=O)NNC(=O)c2cccs2)cc1,inactive
21,CC(Oc1ccc(Cl)cc1)c1ccnn1S(C)(=O)=O (stereo unspecified),inactive
22,CN1C(=O)/C(=C\c2cc(Br)cs2)c2ccccc21,inactive

row,SMILES,"normalized B-score (activity score, 25-100; higher = stronger inhibition)"
1,CN(Cc1ccccc1)C(=O)CCc1ccccc1,inactive
2,COc1ccc(OC)c2sc(NC(=O)C3COc4ccccc4O3)nc12 (stereo unspecified),inactive
3,COc1cccc(-n2c(=O)c3c(C)c(C(=O)N(C)C)sc3n(CC(=O)NCCc3ccc(OC)c(OC)c3)c2=O)c1,inactive
4,O=C(NNC(=S)NCc1ccco1)C(c1ccccc1)c1ccccc1,inactive
5,CCOC(=O)c1ccc(-n2c(CCC(=O)O)ccc2-c2ccccc2)cc1,inactive
6,O=C(O)C1=NN(c2c(F)c(F)cc(F)c2F)C(=O)CC1,inactive
7,Cc1cc(C)c(S(=O)(=O)N2CCOCC2)cc1C,inactive
8,CCOC(=O)c1cc(NC(=O)c2ccc(Cl)cc2)c(=O)oc1-c1ccccc1,inactive
9,O=C(NCc1ccc2c(c1)OCO2)c1cc(F)c(F)cc1Cl,inactive
10,O=C(Nc1ccc(S(=O)(=O)N2CCCCC2)cc1)C1CC(=O)N(c2ccc(F)cc2)C1 (stereo unspecified),inactive
11,CC1CC(C)(C)n2c(O)c(N=NC(N)=S)c3cccc1c32 (stereo unspecified),inactive
12,CC(C)Oc1ccc(/C=C(\NC(=O)/C=C/c2ccco2)C(=O)NCCc2nc3ccccc3[nH]2)cc1,inactive
13,Cc1ccc(NC(=O)CN(C)CC(=O)Nc2cccc(F)c2)cc1[N+](=O)[O-],100 (active)
14,COc1ccc(N2CCN(C(=O)CNC(=O)c3ccc(Br)o3)CC2)cc1,inactive
15,CS(=O)(=O)c1ccccc1C(=O)Nc1ccc2sccc2c1,inactive
16,CCN(CC)S(=O)(=O)c1ccc(N(C)Cc2ccc(C(F)(F)F)cc2)nc1,100 (active)
17,COc1cc(CC(=O)NCc2cccs2)cc(OC)c1OC,inactive
18,COc1ccccc1C1C2=C(COC2=O)Nc2cc3c(cc21)OCO3 (stereo unspecified),inactive
19,COCCNS(=O)(=O)c1cc(Br)ccc1OC,inactive
20,COC(=O)CCSc1cc([N+](=O)[O-])cc2c1c(C1OCCS1)nn2-c1ccccc1 (stereo unspecified),inactive
21,CCOC(=O)C1CCN(c2ncnc3c2c(-c2ccccc2)cn3-c2ccc(C)cc2)CC1,inactive
22,Cn1nnnc1SCC(=O)Nc1nc2ccccc2s1,inactive

row,SMILES,"normalized B-score (activity score, 25-100; higher = stronger inhibition)"
1,CCOC(=O)N1CCN(C(=O)c2ccc(S(=O)(=O)Nc3cccc(C(F)(F)F)c3)cc2)CC1,inactive
2,CCOC(=O)C1=C(c2ccc(OC)cc2)C(=O)c2ccccc2C1=O,inactive
3,COC(=O)CSc1nc2c(c(C3CC=CCC3)c1C#N)CCC2 (stereo unspecified),inactive
4,COc1ccc(-c2csc(NC(=O)COC(=O)c3ccc(Br)o3)n2)cc1,inactive
5,CCC(C)c1ccccc1NC(=O)CN(C)CC(=O)Nc1ccccc1SC (stereo unspecified),inactive
6,COc1cccc(CNS(=O)(=O)c2ccc3c(c2)CC(C)N3C(=O)C2CCC2)c1 (stereo unspecified),100 (active)
7,Cc1[nH]n(-c2cccc(Cl)c2)c(=O)c1/C=N/n1c(C)nc2ccccc2c1=O,inactive
8,Cc1cc(/C=C2\SC(=O)N(C)C2=O)c(C)n1-c1cccc(C(=O)O)c1,inactive
9,CCN(CC)S(=O)(=O)c1ccc(N(C)CCc2ccc(OC)c(OC)c2)nc1,inactive
10,O=C(Cn1cnc2ccccc2c1=O)Nc1cccc(S(=O)(=O)N2CCCCC2)c1,inactive
11,C=CCn1c(SCC(=O)Nc2nc3ccccc3s2)nnc1-c1ccccc1O,100 (active)
12,CCC(CC)C(=O)Nc1c2c(nn1-c1ccc(C)cc1)CS(=O)(=O)C2,inactive
13,CC1=NN(c2cccc(Cl)c2)C(=O)C12CC(C)=C(C)CS2 (stereo unspecified),100 (active)
14,COc1ccc(OC)c(S(=O)(=O)N2CCCC(C(=O)N3CCC(C(N)=O)CC3)C2)c1 (stereo unspecified),inactive
15,COc1ccc(CNc2nnnn2C)cc1,25 (active)
16,CCOC(=O)C1=C(CN2CCc3ccccc32)NC(=O)NC1c1ccc(Cl)cc1 (stereo unspecified),inactive
17,Cc1nc(C)c(-c2csc(NCCc3ccccc3)n2)s1,100 (active)
18,O=C(C1CCN(S(=O)(=O)c2ccc(Br)s2)CC1)N1CCN(c2ccccc2)CC1,inactive
19,CC(=O)c1cccc(NC(=O)N2CCCC2C(=O)NCCc2ccccc2)c1 (stereo unspecified),inactive
20,COc1cc(C(C(=O)NC2CCCC2)N(C(=O)c2ccco2)c2ccccc2C(C)=O)cc(OC)c1OC (stereo unspecified),inactive
21,COc1cc(NC(=O)c2ccc(-c3csc(C)n3)cc2)c(OC)cc1Cl,inactive
22,COC(=O)c1cc(OCC(=O)NC2CCCc3ccccc32)cc(C(=O)OC)c1 (stereo unspecified),inactive

row,SMILES,"normalized B-score (activity score, 25-100; higher = stronger inhibition)"
1,Nc1nc(-c2ccccc2)cc(-c2ccccc2)n1,inactive
2,COc1ccc(C(=O)CCc2ccccc2O)c(OC)c1,inactive
3,COc1ccc(C(C#N)(CC(=O)O)c2cnccn2)cc1OC (stereo unspecified),inactive
4,COc1ccc(NC(=O)CCS(=O)(=O)c2cc3c(cc2Cl)NC(=O)CO3)cc1OC,inactive
5,COc1cccc(N(C(=O)c2ccn[nH]2)C2(C(=O)Nc3c(C)cccc3C)CCCCC2)c1,inactive
6,CCC(C(=O)NCc1cccnc1)n1nc(C)c2sc3ccccc3c2c1=O (stereo unspecified),inactive
7,Cc1ccccc1S(=O)(=O)N1[C@@H](c2cccc(Cl)c2)C(C(=O)O)=CC[C@H]1c1ccc(Cl)cc1,100 (active)
8,CSc1ccc(C(=O)C2CCCN(C(=O)c3ccc(C)nc3)C2)cc1 (stereo unspecified),inactive
9,COc1cccc(NC(=O)CCc2nnc3ccc(N4CCC(C)CC4)nn23)c1,inactive
10,CCNc1nc(-c2cc3ccccc3o2)cs1,inactive
11,COC(c1ccccc1)(c1ccccc1)C(Oc1nc(C)cc(C)n1)C(=O)O (stereo unspecified),inactive
12,CCOC(=O)CCc1c(C)c(C#N)c2[nH]c3ccccc3n2c1=O,inactive
13,CCOC(=O)c1cc(NC(=O)c2cccnc2)ccn1,inactive
14,COc1ccc(N(CC(=O)NC2CCCCC2)C(=O)CNC(=O)c2ccco2)c(OC)c1,inactive
15,CCOc1ncccc1C(=O)N(C)CC(=O)Nc1ccc(F)cc1,inactive
16,CC(=O)c1cccc(NC(=O)N2CCCC2C(=O)NCCC(C)C)c1 (stereo unspecified),25 (active)
17,CSc1cccc(NC(=S)N(Cc2ccccc2)Cc2ccccn2)c1,inactive
18,O=[N+]([O-])C(=c1ccc2c(c1)N1C3=C(CCCC3)CC3CCCCC31N=2)[N+](=O)[O-] (stereo unspecified),inactive
19,COc1ccc(CCN2CC(C(=O)NCCN3CCNC3=O)CCC2=O)cc1 (stereo unspecified),inactive
20,CCOC(=O)N1CCN(Cc2nc3cc(NC(C)=O)ccc3n2C)CC1,inactive
21,CCOC(=O)c1oc2ccccc2c1NC(=O)c1cccs1,25 (active)
22,COc1ccc(-c2c(-c3ccc(OC)cc3O)nc(C)nc2C(F)(F)F)cc1,inactive

row,SMILES,"normalized B-score (activity score, 25-100; higher = stronger inhibition)"
1,CC1=C/C(=N\OS(=O)(=O)c2ccccc2)C=CC1=O,25 (active)
2,COc1cc(Cl)c(C)cc1NC(=O)CN1CCCCCC1,inactive
3,O=C(Nc1cccc2ccccc12)N1CCN(Cc2ccc3c(c2)OCO3)CC1,inactive
4,Cc1ccccc1OCC(=O)N(Cc1cccc(F)c1)C1CCS(=O)(=O)C1 (stereo unspecified),inactive
5,CSc1ncc(Sc2ccccc2)c(C(=O)O)n1,inactive
6,COc1ccc(-c2csc(NC(=O)COC(=O)Cc3ccc(Cl)cc3Cl)n2)cc1,inactive
7,Clc1ccc(-c2nc3ccccn3c2CN2CCSCC2)cc1,inactive
8,O=C(c1cc(COc2ccc(F)c(F)c2)on1)N1CCOCC1,inactive
9,Cc1ccc(-n2[nH]c(C)c(/C=N/N3C(=O)c4cccc5cccc(c45)C3=O)c2=O)cc1,100 (active)
10,Cc1c(C(=O)OCC(=O)N2CCCC2=O)oc2ccccc12,inactive
11,CC(C)(C)C1CCC(C(=O)Nc2cccnc2)CC1 (stereo unspecified),inactive
12,CC(=O)c1c(C)[nH]c(C(=O)COC(=O)c2cccc(S(=O)(=O)N(C)c3ccccc3)c2)c1C,100 (active)
13,COCCCNC(=O)c1ccc(CNS(=O)(=O)c2ccc(NC(C)=O)cc2)cc1,inactive
14,O=C(CC(Cc1ccccc1)C(=O)O)NCCc1ccc2c(c1)OCO2 (stereo unspecified),inactive
15,N#CC1=C(SCc2ccc(C#N)cc2)N=C(N)C(c2nc(-c3ccccc3)cs2)C12CCCCC2 (stereo unspecified),inactive
16,Cc1cc(C)n(CC(=O)Nc2ccc([N+](=O)[O-])cc2)n1,inactive
17,COc1ccc(C(C#N)N2N=C(C)CC2(C)C)cc1 (stereo unspecified),inactive
18,Cc1cc(C)cc(NS(=O)(=O)c2ccc(F)cc2)c1,inactive
